Cruzain inh Det: cruzain (T. cruzi) inhibition with detergent; P25779; 200,000 compounds, 0.43% hits; purified cruzain, Z-FR-AMC fluorescence, 0.01% Triton; Potency, µM, without a hit: max response, negative = inhibition, most hits filed as inhibitors;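 further: plate controls were neutral wells for no effect and buffer without enzyme for full effect; nearly all actives have a fitted effect of over 40% in size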
Target sequence (P25779 123-467 limits assumed): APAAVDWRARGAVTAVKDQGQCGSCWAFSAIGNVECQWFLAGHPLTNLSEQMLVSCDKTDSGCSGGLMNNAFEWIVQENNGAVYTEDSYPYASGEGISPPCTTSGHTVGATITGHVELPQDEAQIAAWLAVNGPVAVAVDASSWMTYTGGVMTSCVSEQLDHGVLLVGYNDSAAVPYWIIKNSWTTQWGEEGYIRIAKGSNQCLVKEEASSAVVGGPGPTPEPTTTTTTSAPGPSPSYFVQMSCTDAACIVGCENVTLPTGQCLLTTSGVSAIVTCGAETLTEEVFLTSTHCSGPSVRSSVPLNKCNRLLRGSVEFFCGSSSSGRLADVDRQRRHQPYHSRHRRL
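15 min RT preincubation of 1.5 nM cruzain with compound, then 2 uM Z-FR-AMC added; kinetic AMC fluorescence, 60 s delta. Triton X-100 0.01%, pH 5.5.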
Cruzain noTriton: cruzain (T. cruzi) inhibition without detergent; P25779; purified cruzain, Z-FR-AMC fluorescence, no detergent; Potency, µM, inactives show max response, negative = inhibition, actives largely listed as inhibitors; 200,000 compounds, 2.3% hits; AID 1476;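 further: plate controls were enzyme without inhibitor for no effect and buffer without enzyme for full effect; nearly all actives have a fitted effect of over 40% in size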
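Detergent-free condition (0.00005% Triton X-100) in acetate buffer pH 5.5 with DTT. 1.5 nM enzyme and compound were pre-mixed 15 min, then 2 uM Z-FR-AMC substrate added; reaction progress from fluorescence change between first and third reads (60 s).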
The depositor's hits bear a star; ! = repeats disagree. Rows were chosen to be rich in hits. Some 2.5% of all compounds tested hit in one or more screens of this group. The call rests on the fitted dose curve; in most records, active means well fitted curve in the direction sought with a large enough effect; inconclusive means small, poorly fitted or top-dose-only effect, or another doubt; inactive means no such curve, though single readings can be large; an effect the other way counts as inactive or inconclusive. Potency means the concentration at half of the fitted maximal effect.

Results for COc1ccccc1C(=O)Nc1cccc(OCc2cc(=O)n3ccccc3n2)c1 ?
Cruzain inh Det: 4.5%; Cruzain noTriton: 12.7%

What do the screens show for `O=C(NCCCc1nc2ccccc2n1Cc1c(F)cccc1Cl)C1CCCCC1`?
Cruzain inh Det: -1.4%; Cruzain noTriton: -10.2%

How did CCOP(=O)(OCC)C(C#N)=C1SCN(c2ccc(Cl)cc2)CS1 do in these assays?
Cruzain inh Det: -8.6%; Cruzain noTriton: 12.6µM*

How did Fc1cccc(Cl)c1CNCCSc1nnnn1-c1ccccc1 do in these assays?
Cruzain inh Det: 2.5%; Cruzain noTriton: 12.6µM*

What do the screens show for `Cc1ccc(-c2csc(N(CC3CCCO3)C(=O)c3ccco3)n2)cc1` (configuration not stated)?
Cruzain inh Det: -7.4%; Cruzain noTriton: 10.5%

How did Cc1ccc(S(=O)(=O)CCC(=O)OCC(=O)c2c[nH]c3ccccc23)cc1 do in these assays?
Cruzain inh Det: -29.6%; Cruzain noTriton: 20µM*

How did Cc1cccc(CSc2nc3ccncc3n2CC(=O)Nc2ccc(C)c(C)c2)c1 do in these assays?
Cruzain inh Det: -3.4%; Cruzain noTriton: 4.7%

What do the screens show for `COCCCNc1oc(/C=C/c2cc(OC)c(OC)c(OC)c2)nc1C#N`?
Cruzain inh Det: 25.1µM*; Cruzain noTriton: 20µM*

What do the screens show for `Cc1ccc(Nc2nc(-c3sc(NC(=O)c4cccc(Cl)c4)nc3C)cs2)cc1`?
Cruzain inh Det: 6.3%; Cruzain noTriton: 3.98µM*

What do the screens show for `CC1CN(C(=O)Nc2ccc(C(=O)NCc3ccccc3F)cc2)c2ccccc2S1` (configuration not stated)?
Cruzain inh Det: 3.1%; Cruzain noTriton: -17.7%

How did O=C(Nc1nnc(Cc2c[nH]c3ccccc23)s1)c1ccc(Cl)cc1Cl do in these assays?
Cruzain inh Det: -8.3%; Cruzain noTriton: 25.1µM*

What do the screens show for `Cc1nc(N2CCOCC2)c2nc(-c3ccccc3)n(CCN3CCCC3)c2n1`?
Cruzain inh Det: -2.9%; Cruzain noTriton: -8.4%

Results for CCOc1ccc2nc(NC(=O)c3cccc(-c4cc5ccccc5oc4=O)c3)sc2c1 ?
Cruzain inh Det: -2.3%; Cruzain noTriton: 12.6µM*

How did COC(=O)C1=CN(C)C=C(C(=O)OC)C1c1ccc(O)c(OC)c1 do in these assays?
Cruzain inh Det: 0.6%; Cruzain noTriton: -1.8%

What do the screens show for `Cc1ccc(NC(=O)C(OC(=O)c2ccc(C=O)cc2)c2ccccc2)cc1Cl` (configuration not stated)?
Cruzain inh Det: -8.5%; Cruzain noTriton: 25.1µM*

What do the screens show for `CCN(CC)CCOc1ncnc2c1oc1ccccc12`?
Cruzain inh Det: -0.8%; Cruzain noTriton: -0.9%

How did CCCCOC(=O)c1ccc(-c2ccc(/C=N/NC(=S)NCC)o2)cc1 do in these assays?
Cruzain inh Det: 6.8%; Cruzain noTriton: 25.1µM*

How did Cc1cc(=O)oc2cc(OCc3ccc(C(=O)N4CCN(c5ccccc5)CC4)cc3)ccc12 do in these assays?
Cruzain inh Det: -5.0%; Cruzain noTriton: -28.1%

What do the screens show for `COc1ccc(-c2nc(S(=O)(=O)c3ccc(Cl)cc3)c(N3CCCCCC3)o2)cc1`?
Cruzain inh Det: -2.2%; Cruzain noTriton: 6.9%

Results for N/N=c1\sc2ccccc2n1-c1ccccc1 ?
Cruzain inh Det: -3.4%; Cruzain noTriton: 15.8µM*

How did Cc1ccc(-c2csc3nc(SCC(N)=O)n(Cc4ccccc4)c(=O)c23)cc1 do in these assays?
Cruzain inh Det: -2.1%; Cruzain noTriton: 7.1%

Results for COc1ccc(NC(=O)C2CCC(CNS(=O)(=O)c3ccc(Br)s3)CC2)cc1OC (configuration not stated) ?
Cruzain inh Det: -0.1%; Cruzain noTriton: 4.6%

Results for O=C(NC(=S)Nc1ccc(NC(=O)c2cccs2)cc1)c1cc2ccccc2o1 ?
Cruzain inh Det: -11.7%; Cruzain noTriton: inconclusive

How did NC(=O)CSc1nnc(-c2cc3ccccc3o2)n1Cc1ccccc1 do in these assays?
Cruzain inh Det: -2.4%; Cruzain noTriton: inconclusive

How did O=C(Nc1nc(-c2ccc(S(=O)(=O)N3CCCC3)cc2)cs1)C1COc2ccccc2O1 (configuration not stated) do in these assays?
Cruzain inh Det: 1.5%; Cruzain noTriton: 10µM*

What do the screens show for `Cc1ccccc1NC(=O)Cc1nnc(SCC(=O)c2ccc(Br)cc2)n1C`?
Cruzain inh Det: 3.0%; Cruzain noTriton: -7.2%

What do the screens show for `Cc1nn(-c2ccccc2)c2c1C(c1ccc([N+](=O)[O-])cc1)N1C(=N2)C(=O)Nc2ccccc21` (configuration not stated)?
Cruzain inh Det: -10.1%; Cruzain noTriton: -8.5%

What do the screens show for `CC(C)Oc1ccc(C(=O)Nc2ccc3oc(-c4ccncc4)nc3c2)cc1`?
Cruzain inh Det: 5.6%; Cruzain noTriton: 6.6%

Results for COc1cccc(-c2nc(CS(=O)(=O)CC(=O)Nc3ccc(C)c(Cl)c3)c(C)o2)c1 ?
Cruzain inh Det: -2.8%; Cruzain noTriton: -8.4%

Results for O=S(=O)(c1ccccc1C(F)(F)F)N1CCN(S(=O)(=O)c2ccccc2C(F)(F)F)CC1 ?
Cruzain inh Det: 3.2%; Cruzain noTriton: 20µM*

What do the screens show for `O=C(COc1ccc(Cl)cc1)N(Cc1ccco1)c1ccccn1`?
Cruzain inh Det: -2.2%; Cruzain noTriton: -3.8%

How did CCOC(=O)CSCC(=O)N1N=C(c2cccs2)CC1c1ccc(F)cc1 (configuration not stated) do in these assays?
Cruzain inh Det: -9.0%; Cruzain noTriton: 6.5%

Results for COc1ccc(C(=O)Nc2cccc(OC)c2)cc1 ?
Cruzain inh Det: 3.7%; Cruzain noTriton: 0.0%

Results for CCOP(=O)(OCC)C(NC(=O)c1ccc(Cl)cc1)=C(Cl)Cl ?
Cruzain inh Det: 2.2%; Cruzain noTriton: 5.4%

Results for COc1ccccc1CNc1ncnc2c1c(-c1ccccc1)cn2-c1ccc(Br)cc1 ?
Cruzain inh Det: -0.5%; Cruzain noTriton: 7.94µM*

Results for COP(=O)(OC)c1nc(-c2cccc3ccccc23)oc1NCCc1ccccc1 ?
Cruzain inh Det: 25.1µM*; Cruzain noTriton: inconclusive

What do the screens show for `CCOc1ccc(C(=O)NCC(=O)OCC(=O)c2ccc3c(c2)-c2ccccc2C3)cc1`?
Cruzain inh Det: -13.2%; Cruzain noTriton: inconclusive

How did O=c1c(CCc2ccccc2)nc2cncnc2n1Cc1ccccc1Cl do in these assays?
Cruzain inh Det: -5.3%; Cruzain noTriton: 3.16µM*

How did Cc1ccccc1OCCn1c(CCNC(=O)C(C)(C)C)nc2ccccc21 do in these assays?
Cruzain inh Det: -3.3%; Cruzain noTriton: inconclusive

How did CCOc1ccc2nc(NC(=O)c3cc(=O)c4ccc(C)cc4o3)sc2c1 do in these assays?
Cruzain inh Det: -16.0%; Cruzain noTriton: 3.9%

What do the screens show for `O=C(Nc1cccnc1Cl)c1cc(-c2ccco2)on1`?
Cruzain inh Det: 5.2%; Cruzain noTriton: 3.4%

What do the screens show for `CCc1ccc(-c2nc(NC(=S)NC(=O)c3cccs3)sc2C)cc1`?
Cruzain inh Det: 2.8%; Cruzain noTriton: 3.98µM*

Results for COCCN1CN(S(=O)(=O)c2ccccc2)c2nc3ccccc3nc21 ?
Cruzain inh Det: -13.1%; Cruzain noTriton: -3.3%

How did O=C(CSc1nc2ccccc2s1)N1CCCCC1 do in these assays?
Cruzain inh Det: -2.9%; Cruzain noTriton: -5.7%

How did N#Cc1nc(-c2ccc(COc3ccccc3)o2)oc1NCc1cccnc1 do in these assays?
Cruzain inh Det: -9.1%; Cruzain noTriton: inconclusive

Assay outcomes as filed in PubChem.
